PREPL inh – human PREPL enzyme inhibition; Q4J6C6; recombinant PREPL, fluorescence polarization activity-based probe; inhibition, % at 5.96 µM; 320,000 tested, 0.68% active; AID 2751; in the data active = inhibition above about 43%;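 also: 0% = enzyme with DMSO and 100% = wells lacking enzyme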
MEKK2 WT-MEK5 – raises or lowers MEK5 binding to wildtype human MEKK2 PB1 domain. binding response (% of control), % at 10 µM. bead flow cytometry, Alexa488-MEK5 binding to MEKK2 WT; actives lie on both sides. 290,000 tested, 1.1% active; in the data active = binding response below about 67% or above about 130%
ATG4B inhibitor – blocks human ATG4B protease cleavage of LC3 substrate; 340,000 tested, 0.51% active; inhibition, % at 8.33 µM; ATG4B cleavage of LC3-PLA2, NBD-HPC fluorescence, 1 h; in the data active = inhibition above about 40%
MEKK2mut PB1 HTS – signal of MEK5 binding to mutant human MEKK2 PB1 domain. 290,000 tested, 0.35% active. AID 1530. percent response, % at 10 µM. bead flow cytometry, Alexa488-MEK5 binding to MEKK2 mutant; in the data active = percent response above about 24%, passing the limit was not always enough
UBC13 polyUb – inhibitors of human UBC13 polyubiquitin chain formation | 330,000 tested, 0.47% active | TR-FRET | inhibition, % at 20 µM | AID 485273; in the data active = inhibition above about 45%, passing the limit was not always enough
MEKK3 PB1 HTS – modulators (inhibitors or enhancers) of MEK5 binding to human MEKK3 PB1 domain | Q99759 | bead-based flow cytometry, Alexa488-MEK5 binding to MEKK3; actives lie on both sides; 0 = blocked by unlabeled MEK5, 100 = vehicle | binding response (% of control), % at 10 µM | 290,000 tested, 1.4% active | AID 1529;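 active = binding response more than 3 SD above or below the average of its plate-row segment, actives on both sides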;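 also: Alexa488 bead fluorescence after subtracting the streptavidin-only scavenger bead signal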
Target sequence (Q99759 whole entry, looked up, the tested form may be a part): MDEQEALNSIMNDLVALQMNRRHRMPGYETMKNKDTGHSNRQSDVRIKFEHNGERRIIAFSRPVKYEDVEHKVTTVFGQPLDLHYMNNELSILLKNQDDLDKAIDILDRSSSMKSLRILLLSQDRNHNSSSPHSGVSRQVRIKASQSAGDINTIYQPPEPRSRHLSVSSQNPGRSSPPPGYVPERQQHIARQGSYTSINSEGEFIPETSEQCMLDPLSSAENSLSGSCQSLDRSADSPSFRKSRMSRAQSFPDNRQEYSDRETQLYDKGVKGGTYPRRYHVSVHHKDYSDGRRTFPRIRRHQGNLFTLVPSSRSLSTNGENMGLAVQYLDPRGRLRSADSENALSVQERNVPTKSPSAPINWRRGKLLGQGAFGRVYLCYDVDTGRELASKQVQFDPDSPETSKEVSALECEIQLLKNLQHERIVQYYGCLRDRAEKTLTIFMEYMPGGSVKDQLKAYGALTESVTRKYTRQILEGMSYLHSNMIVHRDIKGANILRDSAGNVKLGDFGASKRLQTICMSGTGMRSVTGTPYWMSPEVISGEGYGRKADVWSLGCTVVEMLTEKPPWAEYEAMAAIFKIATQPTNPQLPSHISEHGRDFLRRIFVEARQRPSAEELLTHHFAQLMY
Casp3 counter – caspase-3 inhibition (UBC13 counter-screen). shares compounds with UBC13 polyUb. Recombinant caspase-3, Caspase-Glo 3/7 luminescence, 60 min. inhibition, % at 20 µM. 1,400 tested, 4% active;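 active = mean inhibition across replicates above about 26%, limit read from the data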;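 also: plate controls were DMSO with caspase-3 for no effect and DMSO wells lacking enzyme for full effect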
UBC13 conf – confirmation of human UBC13 polyubiquitin inhibitors; UBC13 polyubiquitination, TR-FRET, biochemical; shares compounds with UBC13 polyUb; 1,400 tested, 68% active; inhibition, % at 10 µM; in the data active = inhibition above about 45%
An asterisk follows results filed as active; ? = inconclusive; . = no result given. An excerpt weighted towards active compounds, which were near 3.1% of everything screened.

SMILES	PREPL inh	MEKK2 WT-MEK5	ATG4B inhibitor	MEKK2mut PB1 HTS	UBC13 polyUb	MEKK3 PB1 HTS	Casp3 counter	UBC13 conf
Cc1ccc(CN2CCC(C(=O)Nc3cccc(-c4cccc(F)c4)c3)CC2)o1	-5	114	5	3	10	98	.	.
C#CCOCCOCCOCCNc1nc(N2CCN(C(=O)CCCCCCCCCCNC(=O)[C@@H](CCC(=O)O)n3cc(CCCCCN)nn3)CC2)nc(N2CCN(C(=O)CCCCCCCCCCNC(=O)[C@H]([C@@H](C)CC)n3cc(CCCCCN)nn3)CC2)n1	30	.	-3	.	114*	.	-2	104*
CCn1c(=O)c(C(=O)NCc2ccc(F)cc2)c(O)c2ccccc21	-12	105	0	4	?	103	.	.
CC(C)Cn1cc(C(=O)NC2CCN(Cc3ccccc3)CC2)c2c3ccccc3n(C)c2c1=O	20	.	.	.	68*	.	-2	45
O=C(Cc1ccc(Cl)cc1)Nc1ccc(CN2CCCCC2)cc1	5	114	-12	12	8	104	.	.
CCCc1nc2ccccc2c(=O)n1NC(=O)c1c(O)c2ccccc2n(C)c1=O	0	90	0	-8	47*	95	1	12
c1ccc(CCCCN2C(Nc3ccccc3)=NC[C@@H]2Cc2ccccc2)cc1	-6	.	3	.	49*	.	-4	17
C[C@@H]1CN([C@@H](C)CO)C(=O)Cc2cc(NS(=O)(=O)c3cn(C)cn3)ccc2O[C@@H]1CN(C)C(=O)Nc1ccccc1	11	.	-7	.	4	.	.	.
COCCNc1oc(/C=C/c2ccccc2)nc1C#N	10	104	-13	-4	12	104	.	.
CCC(OCC(O)CN1CCN(CCN2C(=O)c3cccc4cccc(c34)C2=O)CC1)c1ccccc1 (stereo not given)	-11	105	-21	-1	82*	100	4	97*
O=C(Nc1nc2c(Cl)cccc2s1)C1CC1	-8	109	-11	5	10	104	.	.
O=C(NC1(C(F)(F)F)N=C2SCCN2C1=O)c1cccnc1 (stereo not given)	-11	120	-8	-1	48*	121	-3	-8
O=S(=O)(Nc1cccc2c1CCCC2)c1ccc(Cl)cc1	-10	93	22	-3	12	96	.	.
C=CCn1c(SCC(=O)N(CC)C2CCS(=O)(=O)C2)nnc1-c1ccccc1 (stereo not given)	6	.	1	.	54*	.	2	53*
Cc1ccc(CNC(=O)c2ccc(Cl)c(S(=O)(=O)N3CCCCC3)c2)cc1	-7	.	-2	.	10	.	.	.
Cc1ccc(CNC(=O)CSc2ncc(C(=O)Nc3ccccc3)c(=O)n2C)cc1	-7	.	1	.	55*	.	95*	63*
CCn1c(=O)cc(C(F)(F)F)[nH]c1=S	-3	105	-16	2	55*	101	-1	?
O=C(C1CCOCC1)N1CCCC(N2CCN(c3cccc(C(F)(F)F)c3)CC2)C1 (stereo not given)	8	104	-8	4	-18	104	.	.
CCN1CCN(C(=O)c2cc(-c3ccco3)nc3ccccc23)CC1	16	.	0	.	52*	.	4	32
CCOc1ccccc1NC(=O)CN1CCC(C(=O)c2ccc(F)cc2)CC1	11	106	-14	7	73*	107	0	78*
COC(=O)C1=C(C)N(Cc2ccccc2)C(=O)N[C@H]1c1cccc(C(F)(F)F)c1	10	91	-7	2	5	94	.	.
Cc1cc2nc(Cl)c(Cl)nc2cc1C	-7	94	0	-1	47*	104	7	7
CCn1c2ccccc2c2nc3ccccc3nc21	1	94	3	-3	66*	103	48*	-1
Cc1ccccc1S(=O)(=O)N1CCN(C)CC1	0	107	1	13	-3	106	.	.
Cc1nc2ccccc2c(=O)n1NC(=O)/C=C/c1ccc(Br)cc1	-28	103	0	0	60*	108	7	53*
SMILES	PREPL inh	MEKK2 WT-MEK5	ATG4B inhibitor	MEKK2mut PB1 HTS	UBC13 polyUb	MEKK3 PB1 HTS	Casp3 counter	UBC13 conf
O=C(Cc1ccccc1)Nc1ccc(N2CCOCC2)cc1	26	91	-8	-5	-11	95	.	.
Cc1cccc(OCCCC(=O)NNC(=O)c2ccccn2)c1	20	.	-1	.	75*	.	-3	16
CC1CC(=O)Nc2ccccc2N1C(=O)CN1C(=O)C(=O)N(C)C1=O (stereo not given)	8	.	4	.	-21	.	.	.
CCC(C)NC(=O)CSc1nnc(-c2cc(OC)c(OC)c(OC)c2)c(-c2cc(OC)c(OC)c(OC)c2)n1 (stereo not given)	7	88	-4	-3	-3	90	.	.
CCN(CC)S(=O)(=O)c1cc(C(=O)O)c(Cl)cc1Cl	3	105	5	3	2	105	.	.
CCOC(=O)C1CCN(S(=O)(=O)c2ccccc2)CC1	-5	104	4	2	8	102	.	.
Cc1nc2ccccc2n1C(=O)N(C)C	-4	106	-4	5	-5	109	.	.
Cc1ccc(C)c(N2CCN(c3ccncc3N)CC2)c1	5	104	15	10	6	95	.	.
CC(C)(C)c1ccc(-c2nc3c(C#N)c(-c4ccc5c(c4)OCO5)ccn3n2)cc1	12	101	0	3	48*	106	-4	?
COc1ccc(-c2csc(NC(=O)C3CCN(C(=O)c4ccc(F)cc4)CC3)n2)cc1OC	12	111	-4	9	4	107	.	.
CC(C)(C)OC(=O)[C@H](Cc1ccccc1)NC(=O)c1nc[nH]c1C(=O)N[C@@H](CCCCN)C(=O)OC(C)(C)C	25	.	-4	.	73*	.	-4	76*
Cc1ccc(N(C(=O)c2snc(C(N)=O)c2N)C(C(=O)NC2CCCC2)c2ccco2)cc1 (stereo not given)	.	95	21	-7	80*	100	-4	92*

Source: PubChem BioAssay
